Source: PubChem
A selection: hits, their analogues and other compounds. The true share with any hit is near 6%.
D1 antag: human D1 dopamine receptor antagonism | 360,000 compounds, 3.2% hits | AID 504652 | activity change, negative = inhibition, % at 10 µM | HEK293 TREx D1 cells, calcium flux, dopamine EC80; hits give low values; in the data active means activity change below about -30%
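Kinetic fluorescence of a calcium dye serves as the read-out. D1-expressing Hek293 Trex cells, induced overnight at 30 C, are exposed to compound for 180 s before an EC80 dopamine addition, then read 180 s further.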
D1 potentiator: potentiators of human D1 dopamine receptor; P21728; HEK293 TREx D1 cells, calcium flux, dopamine EC20 potentiation; potentiation, % at 10 µM; 360,000 compounds, 0.036% hits; in the data active means potentiation above about 30%
D1 ag: human D1 receptor agonism | P21728 | HEK293 T-REx D1 cells, calcium flux, agonist mode | activation, % at 2 µM | 360,000 compounds, 1% hits; in the data active means activation above about 30%
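Inducible HEK293 T-REx D1 cells, force-coupled to calcium signalling, were plated at 4000 cells/well with tetracycline and held overnight at 30 C. After no-wash calcium dye loading, compound-evoked calcium rise over 180 s flagged agonists.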
DRD3 agonist: D3 dopamine receptor (human) agonism | D3R DiscoveRx beta-arrestin cells, luminescence, 90 min | max activation, % | 410,000 compounds, 0.58% hits | AID 652048; in the data active means max activation above about 30%
Target sequence (P35462 whole entry, looked up): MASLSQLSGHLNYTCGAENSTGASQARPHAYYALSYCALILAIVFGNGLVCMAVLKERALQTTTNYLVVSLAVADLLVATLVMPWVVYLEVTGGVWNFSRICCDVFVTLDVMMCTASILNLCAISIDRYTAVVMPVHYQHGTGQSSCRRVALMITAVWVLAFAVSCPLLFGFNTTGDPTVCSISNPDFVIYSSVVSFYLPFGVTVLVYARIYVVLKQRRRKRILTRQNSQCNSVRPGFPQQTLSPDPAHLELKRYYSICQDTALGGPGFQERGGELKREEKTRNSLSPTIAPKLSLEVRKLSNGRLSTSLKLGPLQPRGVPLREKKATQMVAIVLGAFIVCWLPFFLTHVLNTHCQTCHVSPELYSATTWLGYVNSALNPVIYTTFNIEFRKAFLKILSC
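Agonist-mode cell screen: cells plated at 1500/well and incubated overnight at 37 °C, then exposed to library compounds for 90 min at 37 °C. Detection reagent was added for 30–60 min at room temperature, and luminescence was read.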
DRD3 antagonist: antagonists of human D3 dopamine receptor. D3R cells, DiscoveRx beta-arrestin luminescence, antagonist mode; hits give low values. max response, negative = inhibition, %. 360,000 compounds, 2.5% hits. P35462; in the data active means max response below about -50%; inconclusive means no clear call, values can overlap the other calls
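Cells plated overnight at 1500 cells/well, then exposed to library compounds with dopamine controls for 90 minutes at 37 degrees C. DiscoveRx reagent added for 30–60 minutes at room temperature; luminescence read, quantitative HTS format.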
Of the large screens only hits and unclear results are named; the others gave an inactive call; ! = not active in a repeat.

CSc1nnc2c3ccccc3n(CCc3ccccc3)c2n1	none
Cc1cccc2sc(N(CCCN(C)C)C(=O)c3sc4ccccc4c3Cl)nc12	none
O=C(c1ccco1)c1n[nH]nc1-c1ccccc1	DRD3 antagonist -69.9
COc1ccc(-n2c(CCC(=O)O)ccc2-c2ccccc2)c(OC)c1	none (no result: DRD3 antagonist)
O=[N+]([O-])c1cccc(/C=N/n2cnnc2)c1	none
CC1CCN(CCNC(=O)CN(C)S(=O)(=O)c2cccc3nsnc23)CC1	D1 antag -31
COc1cc(N)c(Cl)cc1C(=O)N[C@H]1CCN(CCCOc2ccc(F)cc2)C[C@H]1OC	DRD3 antagonist -77.3
CCOC(=O)c1c(C)sc(-c2c(-c3cc(C)ccc3C)[nH]c3c2c(=O)n(C)c(=O)n3C)c1O	D1 ag 276.6 (no result: DRD3 antagonist)
COc1ccc(-n2nc(C(=O)N3CCCCC3)c3c4ccccc4n(C)c3c2=O)cc1Cl	none (no result: DRD3 antagonist)
CC1(C)CC(C)(c2ccc(O)cc2O)N(c2ccc3ccccc3c2)C(=S)N1 (centres undefined)	DRD3 antagonist -62
CCCCNC(=O)c1ccc2c(=O)n(Cc3ccc(OC)cc3)c(=O)[nH]c2c1	none (no result: DRD3 antagonist)
CN(C)C(=O)C(CCN1CCC(O)(c2ccc(Cl)cc2)CC1)(c1ccccc1)c1ccccc1	D1 ag 39.9, DRD3 antagonist -80.6
CCc1ccc(S(=O)(=O)c2nnn(-c3ccc(F)cc3)c2N)cc1	none (no result: DRD3 antagonist)
Cn1nnnc1Sc1ncnc2scc(-c3cc4ccccc4o3)c12	D1 antag -44! (no result: DRD3 agonist, DRD3 antagonist)
CC(C)CNC(=O)C1(C)CCCN1C(=O)c1ccncc1 (centres undefined)	DRD3 agonist 89 (no result: D1 antag, D1 potentiator, D1 ag)
CCOc1ccc(NC(=O)c2c(Nc3ccc(OC)cc3OC)sc(C(=O)c3ccc(Cl)cc3)c2N)cc1	D1 ag 49 (no result: DRD3 antagonist)
O=C(c1ccc(F)cc1)C1CCN(Cc2ccccc2F)CC1	DRD3 antagonist -112.2 (no result: D1 antag, D1 potentiator, D1 ag)
COc1ccc(C(CNC(=O)c2cc3ccccc3o2)N2CCCCC2)cc1 (centres undefined)	DRD3 antagonist -74
Cn1nc(C(=O)NCc2ccccc2)c2c1-c1ccccc1SC2	none (no result: DRD3 antagonist)
Cc1ccc(CN2CCN(/N=C\c3cccc([N+](=O)[O-])c3)CC2)cc1	DRD3 antagonist -56
Cc1ccc(N2CCCn3c2nc2c3c(=O)n(CC(=O)OCc3ccccc3)c(=O)n2C)cc1C	D1 antag -46 (no result: DRD3 agonist, DRD3 antagonist)
c1ccc(-n2cnnn2)cc1	none (no result: D1 antag, D1 potentiator, D1 ag, DRD3 antagonist)
O=C(NC(=O)c1ccccc1O)c1ccc(C(F)(F)F)cc1	D1 ag 37
COc1ccc(CCCc2nnc(SCC(=O)Nc3cccc(C)c3)o2)cc1C	none (no result: DRD3 antagonist)
CCC(=O)N1CCc2cc(S(=O)(=O)NC(Cc3ccccc3)C(=O)NCc3ccc(F)cc3)ccc21 (centres undefined)	none (no result: DRD3 antagonist)
Cc1cc(C)nc(NS(=O)(=O)c2ccc(NC(=O)c3cccc(N4C(=O)CCC4=O)c3)cc2)n1	DRD3 antagonist -59.4
Cc1ccc(OCC(O)CNC(C)c2ccccc2)cc1C (centres undefined)	D1 ag 31.9
CC(=O)Nc1ccc(S(=O)(=O)N2CCC(c3nc4ccc(C)cc4[nH]3)CC2)cc1	DRD3 antagonist -92
O=C(CS(=O)(=O)c1cccc2nsnc12)Nc1ccc(F)cc1	none (no result: DRD3 antagonist)
O=[N+]([O-])c1cccc(C2CC(c3ccccc3)=NN2c2ccccc2)c1 (centres undefined)	DRD3 antagonist inconclusive
COc1cc(C2C(C(=O)OC(C)C)=C(C)N=C3SCCC(=O)N32)ccc1OCc1ccccc1 (centres undefined)	none (no result: DRD3 antagonist)
Cc1cc(C)c2c(c1)C1C=CCC1C(C(=O)O)N2 (centres undefined)	none (no result: DRD3 agonist, DRD3 antagonist)
CCCCCC(C)n1[nH]c(=O)cc1N (centres undefined)	DRD3 antagonist -109
O=S(=O)(Nc1cccc(-c2ccc(N3CCCCC3)nn2)c1)c1ccc(Cl)s1	none (no result: DRD3 antagonist)
N=c1ncn(CC(O)CN2CCOCC2)c2nc(N3CCOCC3)[nH]c12 (centres undefined)	D1 antag -58.3
Cc1cccc(Cn2nnc3c(=O)[nH]c(C4CCN(C(=O)c5ccc(F)cc5)CC4)nc32)c1	none (no result: DRD3 antagonist)
Cc1ccccc1C(=O)Nc1ccc2oc(-c3ccc(Cl)c(Cl)c3)nc2c1	none (no result: DRD3 antagonist)
Cc1ccccc1Nc1nnc(-c2ccc(C)c(S(=O)(=O)N3CCN(C)CC3)c2)c2ccccc12	none (no result: DRD3 antagonist)
Cc1cc(NO)c(C(C)C)cc1N=O	D1 ag 36.4
CCN(CC)C(=O)C1CCCN(c2ccc([N+](=O)[O-])cc2)C1 (centres undefined)	none
COC(=O)c1ccc(NC(=O)CC2C(=O)N(c3cccc(F)c3)C(=O)N2CC(C)C)cc1 (centres undefined)	D1 antag -33 (no result: DRD3 antagonist)
N=c1c2c(-c3ccccc3)c(-c3ccccc3)n(Cc3ccco3)c2ncn1Cc1ccco1	D1 ag 38, DRD3 antagonist inconclusive
O=C(CCn1c(=O)c2sccc2n(Cc2ccccc2F)c1=O)NCc1ccc2c(c1)OCO2	none (no result: DRD3 antagonist)
Cc1nnn(C23C[C@@H]4C[C@@H](CC(C(=O)N5CCN(c6ccccc6)CC5)(C4)C2)C3)n1	D1 antag -34.3
CO/N=C(\Cn1ncc(N2CCCC2)c(Cl)c1=O)c1ccc(Cl)cc1	D1 antag -46
CC(C)(CC(=O)O)CC(=O)Nc1ccc(Cl)c(Cl)c1	D1 antag -58
COCCN(C(=S)Nc1ccccc1OC)C1CCN(C(C)=O)CC1	D1 antag -35
CCCC(CCC)C(=O)NC1CCN(Cc2ccccc2)CC1	none
Cc1cc(NC(=O)CCCn2c(C)c3cnn(-c4ccccc4)c(=O)c3c2C)ccc1Br	none (no result: DRD3 antagonist)
OCCNCc1cc(Br)ccc1OCc1ccc(Cl)cc1Cl	D1 ag 38.5
Cc1ccccc1-c1ncc(CN2CCC(CO)(CCCc3ccccc3)CC2)cn1	D1 antag -55
Cn1cc(CN(C(=O)Nc2ccc(Cl)c(Cl)c2)C2CCCCC2)c2ccccc21	D1 antag -47 (no result: DRD3 antagonist)
CN(C)c1ccc(/C=C/c2nc3ccccc3c(=O)n2-c2ccc(C(=O)O)cc2)cc1	D1 ag 102
CCCCN1CCC(CN2C(=S)NC[C@@H]2CC(C)C)CC1	DRD3 antagonist -80 (no result: D1 antag, D1 potentiator, D1 ag)
CCN(CC)CCn1c(=N)n(CC(=O)c2ccc(Br)s2)c2ccccc21	DRD3 antagonist -73.2
CC(=NNc1nc2ccccc2s1)c1ccncn1	DRD3 antagonist -57 (no result: D1 antag, D1 potentiator, D1 ag)
COc1ccc(-c2cn3c(n2)sc2cc(C(=O)NCCCc4ccccc4)ccc23)cc1	none (no result: DRD3 antagonist)
CCOc1ccccc1C(=O)Nc1ccc(S(=O)(=O)Nc2ncccn2)cc1	none (no result: DRD3 antagonist)
Cn1cccc1-c1cc(C(=O)N/N=C/c2ccc(F)cc2)[nH]n1	DRD3 antagonist -82.3
COc1ccc(-n2cc(-c3ccccc3)nc2SCC(=O)Nc2ccccc2)cc1Cl	none (no result: DRD3 antagonist)
Cc1cccc(NC(=O)C2CCC(CNS(=O)(=O)c3ccc(Br)s3)CC2)c1 (centres undefined)	none (no result: DRD3 antagonist)
Cn1cccc1-c1cc(C(=O)N/N=C/c2cc(Br)ccc2O)[nH]n1	none
C#CCOCCOCCOCCNc1nc(N2CCN(C(=O)CCCCCCCCCCNC(=O)Cn3cc(CCCCCN)nn3)CC2)nc(N2CCN(C(=O)CCCCCCCCCCNC(=O)Cn3cc(CCCCCN)nn3)CC2)n1	D1 potentiator 52.6, D1 ag 38.0
